Assay outcomes from PubChem BioAssay.
hgDAF12 agonist = H. glycines DAF-12 receptor agonists, primary screen, cell-based, luminescence, HEK293, GAL4 fusion, UAS-luciferase; Nuclear hormone receptor DAF-12 (Heterodera glycines), GAL4 fusion; HEK293 GAL4-hgDAF12 UAS-luciferase reporter, agonist luminescence; normalized to butyrate control; activation, % at 6.8 µM; hit rate 1.8% among 370,000;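 active means activation above a cutoff set at the mean of all screened compounds plus 3 SD, cut at about 10% in these data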
ssDAF12 agonist = S. stercoralis DAF-12 nuclear receptor activators, primary screen, cell-based, luminescence, HEK293, GRIP1 co-expression, lit1-tk-luc | activation, % at 6.8 µM | Nuclear hormone receptor DAF-12 (Strongyloides stercoralis) | hit rate 1% among 370,000 | HEK293 ssDAF-12/GRIP1 lit1-tk-luc reporter; % of 3 µM dafachronic acid response;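 active means activation above the mean over all tested compounds plus 3 SD, cut at about 0.9% in these data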
DAX1 inh-1 = DAX1 (NR0B1) inhibitors, primary screen, cell-based, HEK293, Gal4-DAX1, luciferase luminescence. Nuclear receptor subfamily 0 group B member 1 (Homo sapiens), P51843. HEK293 Gal4-DAX1 luciferase reporter. inhibition, % at 6.75 µM. hit rate 0.99% among 340,000. AID 504766, 2011;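 active means inhibition above the mean over all tested compounds plus 3 SD, cut at about 4.2% in these data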;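 further: inhibition shows as a rise in luminescence from relieved DAX1 repression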
Target sequence (P51843 207-470 limits assumed): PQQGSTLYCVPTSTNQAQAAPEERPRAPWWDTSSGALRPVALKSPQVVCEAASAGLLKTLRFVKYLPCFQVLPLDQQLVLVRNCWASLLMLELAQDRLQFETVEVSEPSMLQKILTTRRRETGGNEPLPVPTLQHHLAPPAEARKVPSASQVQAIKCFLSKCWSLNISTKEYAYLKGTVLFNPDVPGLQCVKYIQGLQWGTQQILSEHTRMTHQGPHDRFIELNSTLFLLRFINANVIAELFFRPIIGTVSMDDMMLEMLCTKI
hcDAF12 agonist = H. contortus DAF-12 nuclear receptor activators, primary screen, cell-based, luminescence, HEK293, lit1-tk-luc reporter; AID 652067, 2013; HEK293 hcDAF-12 lit1-tk-luc reporter; 0% DMSO, 100% Δ7-dafachronic acid; activation, % at 6.8 µM; hit rate 1.4% among 370,000;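 active means activation above the mean of all tested compounds plus 3 SD, cut at about 5.5% in these data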
DAX1 inh-2 = DAX1 (NR0B1) inhibitors on StAR promoter, primary screen, cell-based, luminescence, SF-1 (NR5A1), full-length DAX-1 | HEK293T StAR-luciferase reporter, SF-1/DAX-1 repression relief | inhibition, % at 6.8 µM | hit rate 1.1% among 370,000;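 active means inhibition above the mean over all tested compounds plus 3 SD, cut at about 3.6% in these data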;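 further: higher inhibition means more luminescence from relief of DAX-1 repression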
SMARCA2 activ = SMARCA2 (BRM) function activators, primary screen, cell-based, luminescence, high throughput; MG213 cells, MMTV-luciferase reporter, dexamethasone, overnight; activation, % at 9.1 µM; hit rate 1% among 370,000; AID 652017, 2013; in the data active means activation above about 7.8%
SMARCA2 act conf = SMARCA2 (BRM) function activators, confirmation, cell-based, luminescence, triplicate; shares compounds with SMARCA2 activ; MG213 cells, MMTV-luciferase with dexamethasone, overnight; MG213 cells expressing E1A, Rb sequestered; DMSO wells 0%, reference activator 100%; activation, % at 9.1 µM; hit rate 30% among 3,500;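 active means activation above its plate's cutoff, the mean activation of tested wells plus 3 SD, cut at about 7.9% in these data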
VP16 Luc act = GAL4-VP16 luciferase reporter activation, counter-screen for SMARCA2 (BRM) activator project, cell-based, pG5luc, luminescence, high throughput. shares compounds with SMARCA2 activ. HEK293 GAL4-VP16 pG5luc reporter; scaled: DMSO wells 0%, SAHA wells 100%. activation, % at 9.1 µM. hit rate 41% among 3,500;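 active means activation above the solvent-only control well mean plus 3 SD, averaged across control plates, cut at about 5.2% in these data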
Numbers stand for hits. Only some compounds are listed: those with a hit (about 4.8% of all), similar ones and a draw of the others.

`CCN(CCn1cccn1)C(=O)CCc1nnc(CCCc2ccccc2)o1` gave hgDAF12 agonist 13, ssDAF12 agonist 1.0, DAX1 inh-1 inactive, hcDAF12 agonist inactive, DAX1 inh-2 inactive, SMARCA2 activ 8.7, SMARCA2 act conf 11 and VP16 Luc act 6.4.
Screening COc1cccc(/C=C2\CC3(OC(=O)C4CCCC4)CCCN2C3)c1 (configuration not stated) returned hgDAF12 agonist inactive, ssDAF12 agonist inactive, hcDAF12 agonist inactive, DAX1 inh-2 inactive and SMARCA2 activ inactive.
CN1C(=O)N(c2nnc(C(C)(C)C)s2)C(=O)C1c1ccccc1 (configuration not stated) was read as hgDAF12 agonist inactive, ssDAF12 agonist inactive, DAX1 inh-1 inactive, hcDAF12 agonist inactive, DAX1 inh-2 inactive and SMARCA2 activ inactive.
C/C(N)=C(/C#N)C(=O)CSc1ccccc1F was read as hgDAF12 agonist inactive, ssDAF12 agonist inactive, DAX1 inh-1 inactive, hcDAF12 agonist inactive, DAX1 inh-2 inactive, SMARCA2 activ 9.0, SMARCA2 act conf 10 and VP16 Luc act 8.8.
For CC(=O)N/C(=N\c1nc(C)cc(C)n1)Nc1ccccc1Cl the results were hgDAF12 agonist inactive, ssDAF12 agonist inactive, DAX1 inh-1 inactive, hcDAF12 agonist inactive, DAX1 inh-2 inactive, SMARCA2 activ 8.3, SMARCA2 act conf inactive and VP16 Luc act inactive.
For COc1cc(NC(=O)c2[nH]c(C)c(C(C)=O)c2C)c(OC)cc1Cl the results were hgDAF12 agonist inactive, ssDAF12 agonist inactive and hcDAF12 agonist inactive.
For CC(C)(C)C(=O)Nc1ccnn1C1CCN(C(=O)c2ccc(Cl)cc2F)CC1 the results were hgDAF12 agonist inactive, ssDAF12 agonist inactive, DAX1 inh-1 inactive, hcDAF12 agonist inactive, DAX1 inh-2 inactive, SMARCA2 activ 14, SMARCA2 act conf inactive and VP16 Luc act inactive.
For Cc1ccccc1OCc1nc2ccccc2c(=O)n1/N=C/c1c[nH]c2ccccc12 the results were hgDAF12 agonist inactive, ssDAF12 agonist inactive, DAX1 inh-1 inactive, hcDAF12 agonist inactive, DAX1 inh-2 inactive and SMARCA2 activ inactive.
Screening CCn1c2ccccc2c2cc(NC(=O)COC(=O)c3cc(F)ccc3F)ccc21 returned hgDAF12 agonist inactive, ssDAF12 agonist inactive, hcDAF12 agonist inactive, DAX1 inh-2 inactive and SMARCA2 activ inactive.
Screening Cn1c(COc2ccccc2)nnc1SCC(=O)Nc1ccc(OCc2ccccc2)cc1 returned hgDAF12 agonist inactive, ssDAF12 agonist inactive, hcDAF12 agonist inactive, DAX1 inh-2 inactive and SMARCA2 activ inactive.
Screening Cc1onc(-c2ccccc2Cl)c1C(=O)NC(=S)Nc1ccc(C(C)(C)C)cc1 returned hgDAF12 agonist inactive, ssDAF12 agonist inactive, DAX1 inh-1 inactive, hcDAF12 agonist inactive, DAX1 inh-2 inactive, SMARCA2 activ 11, SMARCA2 act conf inactive and VP16 Luc act inactive.
O=Nc1c2nc3ccccc3n(O)c-2c2ccccc12 was read as hgDAF12 agonist inactive, ssDAF12 agonist inactive, DAX1 inh-1 inactive, hcDAF12 agonist inactive, DAX1 inh-2 inactive, SMARCA2 activ 8.0, SMARCA2 act conf 29 and VP16 Luc act 5.5.
For Cc1ccc(NC(=O)N2CCCCC2)cc1NC(=O)N1CCCCC1 the results were hgDAF12 agonist inactive, ssDAF12 agonist inactive, DAX1 inh-1 inactive, hcDAF12 agonist inactive, DAX1 inh-2 inactive and SMARCA2 activ inactive.
Screening O=C1c2ccccc2C(=O)N1c1ccc(Cl)cn1 returned hgDAF12 agonist inactive, ssDAF12 agonist inactive, DAX1 inh-1 inactive, hcDAF12 agonist inactive, DAX1 inh-2 inactive, SMARCA2 activ 8.1, SMARCA2 act conf inactive and VP16 Luc act inactive.
`O=C1OC(/C(=C\Nc2ccc(F)cc2F)[N+](=O)[O-])c2ccccc21` (configuration not stated) gave hgDAF12 agonist inactive, ssDAF12 agonist inactive, DAX1 inh-1 inactive, hcDAF12 agonist inactive, DAX1 inh-2 inactive, SMARCA2 activ 13.0, SMARCA2 act conf inactive and VP16 Luc act inactive.
Screening CCc1cccc2c(C(=O)CN3C(=O)NC(C)(c4cccc5ccccc45)C3=O)c[nH]c12 (configuration not stated) returned hgDAF12 agonist inactive, ssDAF12 agonist inactive, DAX1 inh-1 inactive, hcDAF12 agonist inactive, DAX1 inh-2 inactive and SMARCA2 activ inactive.
For COC(=O)C(Cc1ccc(O)cc1)N1Cc2ccccc2C1=O (configuration not stated) the results were hgDAF12 agonist inactive, ssDAF12 agonist inactive, DAX1 inh-1 inactive, hcDAF12 agonist inactive, DAX1 inh-2 inactive, SMARCA2 activ 9.1, SMARCA2 act conf inactive and VP16 Luc act 9.3.
Screening CC[C@H](C)[C@H](NC(N)=O)C(=O)Nc1ccc(NC(C)=O)cc1 returned hgDAF12 agonist inactive, ssDAF12 agonist inactive, DAX1 inh-1 inactive, hcDAF12 agonist inactive, DAX1 inh-2 inactive and SMARCA2 activ inactive.
CC(=O)N1CCN(c2ccnc3cc(Cl)ccc23)CC1 was read as hgDAF12 agonist inactive, ssDAF12 agonist inactive, DAX1 inh-1 inactive, hcDAF12 agonist inactive, DAX1 inh-2 inactive, SMARCA2 activ 11, SMARCA2 act conf inactive and VP16 Luc act inactive.
For CCn1c(SCc2nc3ccccc3s2)nc2cc(S(=O)(=O)N3CCOCC3)ccc21 the results were hgDAF12 agonist inactive, ssDAF12 agonist inactive, DAX1 inh-1 inactive, hcDAF12 agonist inactive, DAX1 inh-2 inactive, SMARCA2 activ 10, SMARCA2 act conf inactive and VP16 Luc act inactive.
CC#CC#Cc1cccc(=O)o1 was read as hgDAF12 agonist inactive, ssDAF12 agonist inactive, DAX1 inh-1 inactive, hcDAF12 agonist inactive, DAX1 inh-2 inactive, SMARCA2 activ 9.8, SMARCA2 act conf 15 and VP16 Luc act inactive.
`O=C(O)[C@H]1CCCN1C(=O)c1ccccc1N1C(=O)[C@@H]2Cc3c([nH]c4ccccc34)C(c3cccc(Cl)c3)N2C1=O` (some centres not stated) gave hgDAF12 agonist inactive, ssDAF12 agonist inactive, DAX1 inh-1 inactive, hcDAF12 agonist inactive, DAX1 inh-2 inactive and SMARCA2 activ inactive.
